Results: the supplement of paper PMC10849652
Targets with a hit are over-represented here; the source holds about 7,900 in all. About 0.6% of all pairs of compound and target were hits.

What was measured:
Assay in all cases: log2 fold change, soluble protein after heating vs DMSO (PISA); higher = thermal stabilisation; K562 cells, 10 uM, 30 min; active = over 0.2 and 3.5 SD of the protein, either way, in both replicates (recomputed)
[1] = compound: C1=CC=C(C=C1)[C@H](COC2=CC3=C(C=C2)NC(=O)N3)NC(=O)C4=CC=CN(C4=O)CC5=CC(=C(C=C5)F)F
In short: (§1)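 Soluble protein was quantified by TMTpro 16plex LC-MS/MS after channel sums were equalised. It was obtained as the supernatant after 21,000xg for 90 min from pooled aliquots of K562 cells (2×10^6 cells/mL, 10 μM compound, 30 min) heated for 3 min across 48°C-58°C and extracted in PBS with 0.5% NP-40 at 4°C. Thermal stability values are relative to control samples and come from duplicates. They are given as log2 fold changes.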

[2] = compound: CC1=C(SC2=C1C(=N[C@H](C3=NN=C(N32)C)CC(=O)N)C4=CC=C(C=C4)Cl)C
In short: as §1

[3] = compound: CC1=C2C(=CC=C1)N=C(N(C2=O)C3=CC=CC=C3C)CN4C=NC5=C(N=CN=C54)N
In short: as §1

[4] = compound: c1ccc([C@@H]2C[C@H]2NC2CCNCC2)cc1
In short: as §1

[5] = compound: Cc1sc2c(c1C)C(c1ccc(Cl)cc1)=N[C@@H](CC(=O)OC(C)(C)C)c1nnc(C)n1-2
In short: as §1

Measured: log2 fold change

TTC33 (UniProt Q6PID6)
inactive: [1] -0.142 | [2] 0.018 | [3] 0.073 | [4] 0.019

WDR75 (UniProt Q8IWA0)
Sequence of UniProt Q8IWA0 (Q8IWA0 whole entry, looked up): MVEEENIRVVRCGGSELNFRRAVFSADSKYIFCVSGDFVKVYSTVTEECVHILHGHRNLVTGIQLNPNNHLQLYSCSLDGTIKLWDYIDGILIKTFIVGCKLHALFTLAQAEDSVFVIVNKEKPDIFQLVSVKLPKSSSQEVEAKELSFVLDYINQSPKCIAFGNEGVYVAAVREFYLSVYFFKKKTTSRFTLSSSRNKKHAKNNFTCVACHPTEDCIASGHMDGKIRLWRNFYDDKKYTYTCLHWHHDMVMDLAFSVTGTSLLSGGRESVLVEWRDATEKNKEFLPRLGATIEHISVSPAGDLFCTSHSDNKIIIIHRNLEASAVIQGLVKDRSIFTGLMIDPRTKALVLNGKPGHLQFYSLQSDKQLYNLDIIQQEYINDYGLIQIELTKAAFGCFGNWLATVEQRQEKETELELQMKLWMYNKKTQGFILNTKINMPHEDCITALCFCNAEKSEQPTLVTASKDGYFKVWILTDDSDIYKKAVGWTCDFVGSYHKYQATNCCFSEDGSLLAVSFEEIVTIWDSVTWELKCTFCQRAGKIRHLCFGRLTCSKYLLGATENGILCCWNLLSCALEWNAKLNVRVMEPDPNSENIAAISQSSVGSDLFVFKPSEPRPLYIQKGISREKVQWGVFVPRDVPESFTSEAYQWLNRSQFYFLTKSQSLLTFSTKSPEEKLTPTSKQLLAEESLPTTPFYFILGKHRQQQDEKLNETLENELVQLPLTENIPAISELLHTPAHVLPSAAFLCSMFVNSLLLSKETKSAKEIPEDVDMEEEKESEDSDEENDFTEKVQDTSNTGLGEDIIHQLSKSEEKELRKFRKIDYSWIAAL
inactive: [1] -0.031 | [2] -0.24 | [3] 0.002 | [5] 0.304 | [4] -0.089

UTP20 (UniProt O75691)
inactive: [5] 0.034

TRIM44 (UniProt Q96DX7)
Sequence of UniProt Q96DX7 (Q96DX7 whole entry, looked up): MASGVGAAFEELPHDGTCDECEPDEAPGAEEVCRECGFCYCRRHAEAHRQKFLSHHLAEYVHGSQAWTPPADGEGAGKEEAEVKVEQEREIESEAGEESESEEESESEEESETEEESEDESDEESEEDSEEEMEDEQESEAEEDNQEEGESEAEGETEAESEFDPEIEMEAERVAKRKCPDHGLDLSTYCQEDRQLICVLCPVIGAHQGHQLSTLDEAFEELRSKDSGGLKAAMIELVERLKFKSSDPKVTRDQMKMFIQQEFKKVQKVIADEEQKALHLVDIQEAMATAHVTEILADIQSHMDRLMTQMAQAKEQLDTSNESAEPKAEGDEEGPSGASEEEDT
inactive: [1] -0.027 | [2] 0.008 | [3] -0.002 | [5] -0.006 | [4] 0.012

TOM1L2 (UniProt Q6ZVM7)
inactive: [2] 0.138 | [3] 0.101 | [4] -0.001

XRCC1 (UniProt P18887)
inactive: [2] 0.091 | [5] 0.07 | [4] 0.062

TTI2 (UniProt Q6NXR4)
Sequence of UniProt Q6NXR4 (Q6NXR4 whole entry, looked up): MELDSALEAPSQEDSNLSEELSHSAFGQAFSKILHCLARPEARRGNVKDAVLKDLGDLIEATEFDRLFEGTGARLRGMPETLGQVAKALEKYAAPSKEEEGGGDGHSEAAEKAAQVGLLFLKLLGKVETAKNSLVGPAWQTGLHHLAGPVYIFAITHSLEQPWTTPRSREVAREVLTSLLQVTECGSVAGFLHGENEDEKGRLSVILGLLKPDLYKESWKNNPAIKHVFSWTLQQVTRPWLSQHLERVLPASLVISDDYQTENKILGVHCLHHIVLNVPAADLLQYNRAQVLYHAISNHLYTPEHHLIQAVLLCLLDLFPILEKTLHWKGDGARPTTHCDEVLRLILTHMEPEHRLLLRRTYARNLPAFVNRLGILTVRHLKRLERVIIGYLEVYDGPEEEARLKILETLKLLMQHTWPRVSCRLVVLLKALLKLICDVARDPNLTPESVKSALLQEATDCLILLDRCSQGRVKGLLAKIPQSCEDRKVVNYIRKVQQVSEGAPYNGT
inactive: [1] 0.07 | [2] 0.027 | [3] 0.031 | [5] 0.028 | [4] 0.041

U2AF1L5 (UniProt P0DN76)
inactive: [1] -0.008 | [3] -0.075 | [5] 0.057

TMEM9 (UniProt Q9P0T7)
Sequence of UniProt Q9P0T7 (Q9P0T7 whole entry, looked up): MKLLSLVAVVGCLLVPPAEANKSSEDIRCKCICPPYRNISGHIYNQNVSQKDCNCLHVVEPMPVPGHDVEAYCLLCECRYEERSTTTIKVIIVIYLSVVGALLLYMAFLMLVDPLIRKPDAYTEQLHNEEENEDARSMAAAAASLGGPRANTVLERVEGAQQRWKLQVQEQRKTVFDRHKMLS
inactive: [1] 0.008 | [2] 0.02 | [3] -0.002 | [5] -0.027 | [4] -0.079

UBE3B (UniProt Q7Z3V4)
Sequence of UniProt Q7Z3V4 (Q7Z3V4 whole entry, looked up): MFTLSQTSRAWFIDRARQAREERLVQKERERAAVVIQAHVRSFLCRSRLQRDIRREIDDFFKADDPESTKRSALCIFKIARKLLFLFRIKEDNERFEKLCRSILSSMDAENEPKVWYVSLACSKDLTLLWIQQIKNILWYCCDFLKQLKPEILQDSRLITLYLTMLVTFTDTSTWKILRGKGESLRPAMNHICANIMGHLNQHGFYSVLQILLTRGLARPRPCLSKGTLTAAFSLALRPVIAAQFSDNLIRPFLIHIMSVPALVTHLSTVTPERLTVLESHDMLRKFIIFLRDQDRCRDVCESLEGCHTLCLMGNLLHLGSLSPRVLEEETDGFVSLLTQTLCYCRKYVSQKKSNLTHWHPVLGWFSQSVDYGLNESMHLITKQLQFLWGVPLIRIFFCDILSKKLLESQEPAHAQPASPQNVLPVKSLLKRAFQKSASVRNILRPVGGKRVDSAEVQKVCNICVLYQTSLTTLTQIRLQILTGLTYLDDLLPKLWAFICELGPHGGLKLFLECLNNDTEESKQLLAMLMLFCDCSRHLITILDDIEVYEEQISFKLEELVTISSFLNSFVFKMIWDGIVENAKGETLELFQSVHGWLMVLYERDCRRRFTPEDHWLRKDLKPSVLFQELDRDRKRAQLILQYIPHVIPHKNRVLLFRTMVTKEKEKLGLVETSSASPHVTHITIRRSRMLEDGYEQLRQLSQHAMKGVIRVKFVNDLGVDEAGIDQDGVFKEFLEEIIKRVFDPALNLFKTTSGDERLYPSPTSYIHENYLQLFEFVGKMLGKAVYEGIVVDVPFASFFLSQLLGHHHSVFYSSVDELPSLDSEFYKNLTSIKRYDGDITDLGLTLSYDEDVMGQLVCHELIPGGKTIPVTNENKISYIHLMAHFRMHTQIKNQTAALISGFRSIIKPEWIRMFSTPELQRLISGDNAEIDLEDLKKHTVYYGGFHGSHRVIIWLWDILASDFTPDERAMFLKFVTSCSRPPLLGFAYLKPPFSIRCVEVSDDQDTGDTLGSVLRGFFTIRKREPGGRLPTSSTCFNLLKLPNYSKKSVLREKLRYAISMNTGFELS
inactive: [1] -0.081 | [2] -0.147 | [5] -0.214 | [4] 0.172

WDR62 isoform 4 (UniProt O43379)
inactive: [1] 0.007 | [2] 0.027 | [3] 0.031 | [5] 0.004 | [4] 0.009

XRCC5 (UniProt P13010)
Sequence of UniProt P13010 (P13010 whole entry, looked up): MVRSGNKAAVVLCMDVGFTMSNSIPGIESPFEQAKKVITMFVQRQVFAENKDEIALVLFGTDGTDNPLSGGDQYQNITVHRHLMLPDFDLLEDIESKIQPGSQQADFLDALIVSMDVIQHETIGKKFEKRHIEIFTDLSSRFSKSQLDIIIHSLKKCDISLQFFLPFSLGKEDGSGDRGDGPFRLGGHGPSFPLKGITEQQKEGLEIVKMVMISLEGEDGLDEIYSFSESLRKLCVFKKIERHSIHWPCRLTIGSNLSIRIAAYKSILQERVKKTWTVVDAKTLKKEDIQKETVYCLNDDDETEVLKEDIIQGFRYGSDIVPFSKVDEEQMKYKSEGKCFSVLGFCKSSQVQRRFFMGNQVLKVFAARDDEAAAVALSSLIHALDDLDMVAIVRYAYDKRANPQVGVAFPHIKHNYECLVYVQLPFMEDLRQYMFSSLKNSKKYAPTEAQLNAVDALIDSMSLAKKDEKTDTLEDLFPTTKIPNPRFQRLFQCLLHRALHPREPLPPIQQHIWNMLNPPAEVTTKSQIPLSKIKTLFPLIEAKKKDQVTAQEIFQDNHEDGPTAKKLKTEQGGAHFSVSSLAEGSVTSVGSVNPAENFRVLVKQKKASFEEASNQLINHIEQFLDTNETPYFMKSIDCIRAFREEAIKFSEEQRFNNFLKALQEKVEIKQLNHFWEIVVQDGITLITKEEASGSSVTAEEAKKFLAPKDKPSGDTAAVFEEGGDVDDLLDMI
inactive: [1] -0.136 | [2] -0.019 | [3] 0.095 | [5] 0 | [4] -0.003

UBAP2L (UniProt F8W726)
inactive: [1] -0.05 | [5] 0.046

TOM1 (UniProt O60784)
inactive: [1] -0.077 | [5] 0.039

TXNRD1 isoform 7 (UniProt Q16881)
inactive: [1] 0.046 | [3] 0.138

VTI1B (UniProt Q9UEU0)
Sequence of UniProt Q9UEU0 (Q9UEU0 whole entry, looked up): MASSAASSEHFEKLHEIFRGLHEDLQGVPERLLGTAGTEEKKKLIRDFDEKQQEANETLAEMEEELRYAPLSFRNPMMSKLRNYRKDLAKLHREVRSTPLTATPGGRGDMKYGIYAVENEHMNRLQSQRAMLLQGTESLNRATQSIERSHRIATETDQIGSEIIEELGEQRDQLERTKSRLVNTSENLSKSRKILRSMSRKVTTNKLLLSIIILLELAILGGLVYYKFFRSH
inactive: [1] 0.015 | [2] -0.002 | [3] 0.045 | [5] -0.032 | [4] 0.02

TSFM (UniProt P43897)
Sequence of UniProt P43897 (P43897 whole entry, looked up): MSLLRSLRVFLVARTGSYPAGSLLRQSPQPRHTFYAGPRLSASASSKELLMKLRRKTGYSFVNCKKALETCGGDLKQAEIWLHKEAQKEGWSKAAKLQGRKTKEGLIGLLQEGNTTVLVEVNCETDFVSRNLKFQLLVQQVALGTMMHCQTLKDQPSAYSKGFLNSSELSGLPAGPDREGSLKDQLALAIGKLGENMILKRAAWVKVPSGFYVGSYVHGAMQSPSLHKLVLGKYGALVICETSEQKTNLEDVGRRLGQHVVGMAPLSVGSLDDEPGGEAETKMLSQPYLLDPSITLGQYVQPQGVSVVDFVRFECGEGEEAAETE
inactive: [1] -0.17 | [2] 0.03 | [3] 0.177 | [5] -0.138 | [4] 0.012

TMEM104 (UniProt Q8NE00)
inactive: [2] 0.001 | [4] 0.24

XPNPEP3 (UniProt Q9NQH7)
Sequence of UniProt Q9NQH7 (Q9NQH7 whole entry, looked up): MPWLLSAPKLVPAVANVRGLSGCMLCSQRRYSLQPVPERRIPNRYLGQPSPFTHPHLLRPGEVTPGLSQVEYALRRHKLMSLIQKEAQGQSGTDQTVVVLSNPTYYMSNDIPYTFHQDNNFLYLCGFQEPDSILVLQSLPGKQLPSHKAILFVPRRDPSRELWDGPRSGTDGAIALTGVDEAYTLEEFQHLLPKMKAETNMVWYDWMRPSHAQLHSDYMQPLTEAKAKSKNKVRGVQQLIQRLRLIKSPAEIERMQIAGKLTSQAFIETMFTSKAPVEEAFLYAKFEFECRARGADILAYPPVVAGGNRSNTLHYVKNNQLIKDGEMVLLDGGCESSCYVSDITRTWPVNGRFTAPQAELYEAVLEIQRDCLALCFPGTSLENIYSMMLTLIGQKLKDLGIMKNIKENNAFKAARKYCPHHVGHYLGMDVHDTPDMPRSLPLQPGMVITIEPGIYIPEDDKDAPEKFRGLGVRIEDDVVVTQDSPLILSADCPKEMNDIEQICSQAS
inactive: [1] -0.004 | [2] 0.018 | [3] 0.07 | [5] -0.009 | [4] 0.006

WARS1 (UniProt G3V277)
inactive: [1] -0.075 | [3] 0.283 | [5] 0.076

WDR11 (UniProt Q9BZH6)
inactive: [1] -0.076 | [2] 0.067 | [3] 0.111 | [5] 0.05 | [4] 0.023

TTC26
inactive: [1] 0.06 | [3] 0.02 | [5] 0.198

WASH2P (UniProt Q6VEQ5)
inactive: [1] 0.015 | [2] -0.015 | [3] 0.026 | [5] 0.041 | [4] 0.027

ULBP1 (UniProt Q9BZM6)
Sequence of UniProt Q9BZM6 (Q9BZM6 whole entry, looked up): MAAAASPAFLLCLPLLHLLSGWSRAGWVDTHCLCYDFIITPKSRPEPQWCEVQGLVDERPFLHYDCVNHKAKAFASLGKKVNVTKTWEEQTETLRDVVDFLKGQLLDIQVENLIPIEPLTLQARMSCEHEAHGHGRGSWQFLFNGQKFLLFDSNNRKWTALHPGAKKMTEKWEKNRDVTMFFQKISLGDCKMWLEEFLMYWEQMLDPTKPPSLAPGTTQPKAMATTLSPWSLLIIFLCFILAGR
inactive: [2] 0.014 | [3] -0.001 | [5] -0.036 | [4] -0.038
